Drawing on ChEMBL document CHEMBL3433997, “St. Jude Leishmania screening dataset” (2016), this text covers inhibition for 40 compounds.

The structures appear in SMILES notation.

This test concerns the target Hexose transporter 1 (Plasmodium falciparum) (UniProt O97467). The experiment in a line: ST_JUDE_LEISH: Cytotoxicity at 2uM final concentration against transgenic Leishmania Mexicana promastigotes LmPfHT that are glucose transport deficient and complemented with the Plasmodium falciparum hexose transporter. Activity is measured by DNA content using SYBR green in vitro. Type of test: functional.
The inhibition is the drop in the measured response relative to a control, in per cent. In the case of `Cn1ccnc1CNC(=O)c1ccc(-c2cccc(-c3nc4cc(F)ccc4[nH]3)c2)cc1`, the inhibition worked out at 0.96%.

On to `CCOc1ccc(-c2nonc2NC(=O)c2ccccc2Cl)cc1OCC`, for which the inhibition stood at 7.22%.

For the compound `CC(C)C(C(=O)n1cc2c(ccc3nc(N)nc(N)c32)n1)C(C)C`, the inhibition is 11%.

With `CN(C)CCCOc1ccc(CNCC(C)(C)c2nc(-c3ccc(Cl)c(O)c3)c(-c3ccncc3)[nH]2)cc1`, the inhibition turned out to be 1.89%.

Consider `CCNc1cc(C(=O)N[C@@H](Cc2ccccc2)[C@H](O)CNCCc2cccc(C(F)(F)F)c2)cc(N2CCCC2=O)c1`, for which the inhibition was 1.57%.

As to `Cc1cc(N2Cc3ccccc3C2)nc(Nc2cccc(C#N)c2)n1`, the inhibition was 4.04%.

With `c1ccc2c(NCCCCCCCCCNc3ccnc4ccccc34)ccnc2c1`, the inhibition is 4.91%.

As for `O=[N+]([O-])c1cccc(-n2nc(NCc3ccc(Cl)cc3)nc2-c2ccc(F)c(C(F)(F)F)c2)c1`, the inhibition was 2.33%.

For the compound `CCCCOC(=O)c1ccc(Nc2cc(C)nc3ccc(OC)cc23)cc1`, the inhibition came out at 12.5%.

In the case of `N#Cc1ccc(N[C@@H](CC2CCCCC2)C(=O)NCc2cc(F)c(F)cc2F)c2ccccc12`, the inhibition is 14.1%.

As to `Cc1ccc(NC(C)C(=O)Nc2ccccc2)cc1S(=O)(=O)N1CCCCCC1` (stereo not given), the inhibition was found to be 9.81%.

Consider `Cc1onc(-c2ccccc2Cl)c1C(=O)Nc1cc(Cl)c(Cl)cc1Cl`, for which the inhibition amounted to 5.64%.

In the case of `CCNc1cc(C(=O)N[C@@H](Cc2ccccc2)[C@H](O)CNCc2cc(OC)cc(OC)c2)cc(N2CCCS2(=O)=O)c1`, the inhibition was 2.17%.

Regarding `CC1=C(C(=O)Nc2cc3cn[nH]c3cc2F)C(c2ccc(Cl)c(NS(C)(=O)=O)c2)CC(=O)N1` (stereo not given), the inhibition is -0.1%.

For `CCC1(CC)N=C(N)N=C(N)C1c1ccc(Cl)c(Cl)c1` (stereo not given), the inhibition amounted to 0.07%.

Regarding `CCCNCc1ccc(-c2ccc(CN(CCOC)C(=O)c3nn(-c4ccccc4)nc3C)cc2)nc1`, the inhibition was found to be 1.87%.

Take `CC(=O)N1c2ccccc2C(C)=CC1(C)C`: the inhibition is -0.45%.

As to `CCNc1cc(C(=O)N[C@@H](Cc2ccccc2)[C@H](O)CNC2(C(C)C)CCC2)cc(N2CCCCS2(=O)=O)c1`, the inhibition is 0.75%.

Take `COc1ccc2nccc([C@@H](O)CN3CCC(NC(=O)COc4nc(SCc5ccc(F)cc5)nc5c4CCC5)CC3)c2c1`: the inhibition worked out at 0.81%.

As to `CC(CCNc1c2ccccc2nc2ccccc12)N1CCN(C)CC1` (stereo not given), the inhibition is 29.1%.

Regarding `N#CCCn1nc(-c2ccc(Cl)cc2)c2c(c1=O)CCCC2`, the inhibition was found to be 1.16%.

With `CCC(C)CN1C(=O)C(c2ccccc2)(c2ccccc2)N=C1N` (stereo not given), the inhibition came to 2.72%.

Turning to `O=C(N[C@@H](Cc1ccccc1)[C@H](O)CNC1CCOCC1)c1cc(C2CCCC2)cc(N2CCCCS2(=O)=O)c1`, the inhibition was determined as 3.81%.

Consider `Cc1ccccc1OCC(O)CN1CCC(C2CCN(CC(O)COc3ccccc3C)CC2)CC1` (stereo not given), for which the inhibition is 2%.

Regarding `CCCCc1ccc(-c2c(N)nc(N)nc2CC)cc1`, the inhibition turned out to be 9.06%.

As for `O=C(Nc1cccc(CN2CCCN(Cc3cccc(F)c3)CC2)c1)c1ccc(Cl)c(Cl)c1`, the inhibition is 2.83%.

For `CC(C)NCc1ccc(-c2ccc(NC(=O)c3cccc(C#N)c3)cc2)cc1`, the inhibition turned out to be 1.38%.

With `CN1CCN(c2cc3c(cc2Cl)CCN3C(=O)Cc2ccc(NC(=O)Nc3cccc4ccccc34)cc2)CC1`, the inhibition stood at 1.55%.

Consider `O=C(NCc1ccc(Cl)cc1)c1ccc(CN2CCCN(Cc3cccc(O)c3)CC2)cc1`, for which the inhibition was 0.62%.

As to `COc1ccc2nc(C)cc(N/N=C/C=C/c3ccccc3)c2c1`, the inhibition is 7.46%.

As for `COc1ccc(C(=O)Nc2ccc(Cl)cc2C(=O)Nc2ccncc2)cc1`, the inhibition turned out to be 3.94%.

With `CC(C)CN1CCN(c2nc(C#N)c3c(c2C(=S)NC2CCCCC2)CC(C)(C)OC3)CC1`, the inhibition is -1.31%.

With `O=C(NCCCCCN1CCC(c2c[nH]c3ccccc23)CC1)Nc1cccc(C(F)(F)F)c1`, the inhibition was -2.05%.

For the compound `COc1ccc(O)c(-c2sc(N=C(N)N)nc2-c2ccccc2)c1`, the inhibition is 2.67%.

In the case of `COc1cc2nc(C)nc(Nc3cccc(Br)c3)c2cc1OC`, the inhibition was -0.52%.

In the case of `FC(F)(F)c1cccc(Nc2nc3ccccc3nc2Nc2cccc(C(F)(F)F)c2)c1`, the inhibition worked out at 0.5%.

`CN1CCN(c2cc3c(Nc4ccc5c(cnn5Cc5ccccc5)c4)ncnc3cn2)CC1`: the inhibition is 2.08%.

For `O=C(Nc1ccc(Oc2ccccc2)cc1)N(Cc1ccc(-c2ccc(CN3CCNCC3)cc2)cc1)C1CCN(Cc2ccccc2)CC1`, the inhibition was -1.14%.

For `CCNc1cc(C(=O)N[C@@H](Cc2ccccc2)[C@H](O)CNC2CCC(C)(C)CC2)cc(N2CCCCS2(=O)=O)c1`, the inhibition amounted to 1.73%.

`COc1cccc(C(O)CNc2ccnc(Nc3cccc(-c4csc(C)n4)c3)n2)c1` (stereo not given): the inhibition is -0.04%.
